# The source made the active and inactive calls. Cut-off read from the data, not from the text of the source, unless noted: active = inhibition above about 80%; inactive = the rest.
# Columns and labels:
# [1] = LFS_MB_P medulloblastoma growth inhibition, cell-based, chromothripsis tumors, cisplatin or BGB combos (AID 1671449); conditions: LFS_MB_P medulloblastoma cells;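 note: cells exposed for 96 hours; 0% = vehicle DMSO and 100% = killing by high DMSO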
# [2] = HDN33 neuroblastoma growth inhibition, cell-based, chromothripsis tumors, cisplatin or BGB combos (AID 1671450); conditions: HDN33 neuroblastoma cells, stronger effect = higher value;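 note: cells exposed to compound for four days; 0% = vehicle DMSO and 100% = cell killing by high DMSO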
# [3] = ICB984 medulloblastoma cell growth inhibition, synergistic combos for chromothripsis tumors, cisplatin or BGB combos (AID 1671451; call rule not given here;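 note: cells exposed for 96 hours before readout; 0% = vehicle DMSO and 100% = killing by high DMSO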); conditions: ICB984 medulloblastoma cells, drug combinations, stronger effect = higher value
# [4] = LFS_MB_1R medulloblastoma cell growth inhibition, synergistic combos for chromothripsis tumors, cisplatin or BGB combos (AID 1671452); conditions: LFS_MB_1R medulloblastoma cells, stronger effect = higher value;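 note: cells exposed for 96 hours before readout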
# [5] = HTB85 osteosarcoma cell growth inhibition, synergistic combos for chromothripsis tumors, BGB or cisplatin IC20 combos (AID 1671453); conditions: HTB85 osteosarcoma cells, drug combinations, stronger effect = higher value;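 note: cells exposed for 96 hours before readout; 0% = vehicle DMSO and 100% = high DMSO killing control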
# [6] = CRL2098 osteosarcoma cell growth inhibition, synergistic combos for chromothripsis tumors, BGB or cisplatin IC20 combos (AID 1671454); conditions: CRL2098 osteosarcoma cells, drug combinations, stronger effect = higher value;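 note: cells exposed for 96 h before readout; 0% = vehicle DMSO and 100% = killing by high DMSO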
# [7] = HD-MB03 medulloblastoma cell growth inhibition, synergistic combos for chromothripsis tumors, BGB or cisplatin IC20 combos (AID 1671455; in the data active = inhibition above about 83%;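 note: 0% = vehicle DMSO and 100% = high DMSO as cytotoxic control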); conditions: HD-MB03 medulloblastoma cells, stronger effect = higher value
# [8] = UWB1.289 ovarian carcinoma cell growth inhibition, synergistic combos for chromothripsis tumors, BGB or cisplatin combos (AID 1671456); conditions: UWB1.289 ovarian carcinoma cells, stronger effect = higher value;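 note: cells exposed to compound for four days; 0% = vehicle DMSO and 100% = killing by high DMSO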
# [9] = LFS_MB_2R medulloblastoma cell growth inhibition, synergistic combos for chromothripsis tumors, cisplatin combos (AID 1671457); conditions: LFS_MB_2R medulloblastoma cells, stronger effect = higher value;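 note: cells exposed to compound for four days before readout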
# [10] = MDA-MB-436 breast carcinoma cell growth inhibition, synergistic combos for chromothripsis tumors, BGB or cisplatin combos (AID 1671458; call rule not given here;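 note: cells exposed for 96 hours; 0% = vehicle DMSO and 100% = killing by high DMSO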); conditions: MDA-MB-436 breast carcinoma growth inhibition, drug combinations, stronger effect = higher value
# [11] = UWB1.289_BRCA1 ovarian cancer growth, cell-based, BGB or cisplatin combinations (AID 1671459); conditions: UWB1.289 BRCA1 ovarian carcinoma, drug combinations, stronger effect = higher value
# [12] = human astrocyte viability loss, single and combined drugs, cytotoxicity control for chromothriptic childhood tumor combination screen, cell-based, BGB or cisplatin IC20 combos (AID 1671460); conditions: Human astrocytes, drug combinations, stronger effect = higher value;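 note: cells exposed to compounds for 96 hours before viability readout; 0% = vehicle and 100% = killing control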
# [13] = growth inhibition of BT084 medulloblastoma cells, cell-based, ICGC_MB145, cisplatin and BGB IC40 combos (AID 1671461); conditions: drug combinations, stronger effect = higher value;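 note: cells exposed to drugs for 96 hours; 0% = vehicle DMSO and 100% = high DMSO full killing control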
# [14] = growth inhibition of RCMB18 medulloblastoma cells, cell-based, cisplatin and BGB IC40 combos (AID 1671462); conditions: stronger effect = higher value;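 note: cells exposed to compound for four days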
# [15] = growth inhibition of CRL1545 osteosarcoma cells, cell-based, cisplatin and BGB IC20 combos (AID 1671464); conditions: stronger effect = higher value;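 note: cells exposed to compound for 96 hours before readout; 0% = vehicle DMSO and 100% = high DMSO killing control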
# [16] = at 0.5 µM, stronger effect = higher value
# [17] = measured here: combination with BGB IC20, at 0.005 µM
# [18] = measured here: combination with BGB IC40, at 0.005 µM
# [19] = measured here: combination with BGB IC40, at 0.05 µM
# [20] = measured here: combination with cisplatin, at 0.5 µM, stronger effect = higher value
# [21] = measured here: combination with cisplatin, at 5 µM, stronger effect = higher value
# [22] = measured here: with BGB IC20 combination, at 0.5 µM
# [23] = measured here: with cisplatin IC20 combination, at 0.5 µM
# [24] = measured here: 5 uM single agent, at 5 µM
# [25] = measured here: combination with cisplatin, at 0.5 µM
# [26] = measured here: combination with cisplatin, at 5 µM
# [27] = measured here: with BGB IC20, at 0.5 µM
# [28] = measured here: with BGB IC20, at 5 µM
# [29] = measured here: with cisplatin IC20, at 0.5 µM
# [30] = measured here: with cisplatin IC20, at 5 µM
# [31] = measured here: combination with BGB at IC20, at 0.5 µM
# [32] = measured here: combination with cisplatin at IC20, at 0.5 µM
# [33] = measured here: combo with BGB at IC20, at 0.5 µM
# [34] = measured here: combo with cisplatin at IC20, at 0.5 µM
# [35] = measured here: inhibition with BGB combination, at 0.05 µM
# [36] = measured here: inhibition with cisplatin combination, at 0.05 µM
# [37] = measured here: BGB combination, at 0.5 µM
# [38] = measured here: BGB combination, at 5 µM
# [39] = measured here: cisplatin combination, at 0.5 µM
# [40] = measured here: cisplatin combination, at 5 µM
# [41] = BGB combination, concentration series, at 5 µM
# [42] = cisplatin combination, concentration series, at 5 µM
# [43] = measured here: combo with BGB IC20, at 0.5 µM
# [44] = measured here: combo with cisplatin IC20, at 0.5 µM
# [45] = cisplatin combination, at 0.5 µM
# [46] = measured here: BGB IC40 combination 0.05 uM, at 0.05 µM
# [47] = measured here: BGB IC40 combination, at 0.05 µM
smiles,measurement,setting,value
Cc1ccc([N+](=O)[O-])cc1S(=O)(=O)N(C)/N=C\c1cnc2ccc(Br)cn12,inhibition,[1]; [16],61.9% (inactive)
same,inhibition,[1]; [17],-13.3%
same,inhibition,[1]; [18],-40.2%
same,inhibition,[1]; [19],-31.8%
same,inhibition,[1]; [20],56.3%
same,inhibition,[1]; [21],118%
same,inhibition,"[2]; BGB combo, at 5 µM",99.2%
same,inhibition,[2]; at 0.5 µM,94.3% (active)
same,inhibition,"[2]; cisplatin combo, at 5 µM",99.5%
same,inhibition,[2]; [22],94%
same,inhibition,[2]; [23],93.5%
same,inhibition,"[2]; single agent, at 5 µM",99.5%
same,inhibition,"[3]; BGB IC20 combo, at 0.005 µM",97.1%
same,inhibition,"[3]; BGB IC40 combo, at 0.005 µM",95.5%
same,inhibition,"[3]; BGB IC40 combo, at 0.05 µM",97.1%
same,inhibition,[3]; at 0.5 µM,-13.8% (inactive)
same,inhibition,"[3]; cisplatin combo, at 0.05 µM",97%
same,inhibition,"[3]; cisplatin combo, at 0.5 µM",-12.8%
same,inhibition,"[3]; cisplatin combo, at 5 µM",-10.7%
same,inhibition,[3]; [24],-35%
same,inhibition,[4]; at 0.5 µM,97.7% (active)
same,inhibition,[4]; [19],22.2%
same,inhibition,[4]; [25],94.2%
same,inhibition,[4]; [26],99.5%
same,inhibition,[5]; at 0.5 µM,95.7% (active)
same,inhibition,[5]; [27],97.6%
same,inhibition,[5]; [28],99.7%
same,inhibition,[5]; [29],99.5%
same,inhibition,[5]; [30],99.8%
same,inhibition,"[5]; single agent, at 5 µM",99.8%
same,inhibition,[6]; at 0.5 µM,94.2% (active)
same,inhibition,[6]; [31],89.1%
same,inhibition,[6]; [32],96.8%
same,inhibition,[7]; at 0.5 µM,92.1% (active)
same,inhibition,[7]; [33],88.3%
same,inhibition,[7]; [34],94.9%
same,inhibition,[8]; at 0.5 µM,64.8% (inactive)
same,inhibition,[8]; [35],-16.8%
same,inhibition,[8]; [36],-30.8%
same,inhibition,[9]; at 0.5 µM,89.4% (active)
same,inhibition,[9]; [25],92.7%
same,inhibition,[9]; [26],91.4%
same,inhibition,[10]; at 0.5 µM,79.4% (inactive)
same,inhibition,[10]; [37],72.5%
same,inhibition,[10]; [38],55.5%
same,inhibition,[10]; [39],86.1%
same,inhibition,[10]; [40],74.6%
same,inhibition,[11]; [41],89.5%
same,inhibition,[11]; at 0.5 µM,74.9% (inactive)
same,inhibition,[11]; [42],96.2%
same,inhibition,[12]; at 0.5 µM,80.6% (active)
same,inhibition,[12]; [43],72.4%
same,inhibition,[12]; [44],82.6%
same,inhibition,[13]; at 0.5 µM,-3% (inactive)
same,inhibition,[13]; [45],-27.5%
same,inhibition,"[13]; cisplatin combination, at 5 µM",-30.7%
same,inhibition,[13]; [46],-4.87%
same,inhibition,"[13]; single agent, at 5 µM",-15.9%
same,inhibition,[14]; at 0.5 µM,67.8% (inactive)
same,inhibition,"[14]; cisplatin combo, at 5 µM",70%
same,inhibition,[14]; [47],19.8%
same,inhibition,[14]; [25],52.5%
same,inhibition,"[14]; single agent, at 5 µM",76%
same,inhibition,[15]; at 0.5 µM,98% (active)
same,inhibition,[15]; [22],98.1%
same,inhibition,[15]; [23],97.9%
same,inhibition,"[15]; single agent, at 0.05 µM",-77.2%
same,inhibition,"[15]; single agent, at 5 µM",100%
COc1ccc(-c2nc(-c3cc(C(F)(F)F)cc(C(F)(F)F)c3)n(Cc3ccc(C(N)=O)cc3)c2-c2ccc(OC)cc2)cc1,inhibition,[1]; [16],-25% (inactive)
same,inhibition,[1]; [17],-26.9%
same,inhibition,[1]; [18],-58.7%
same,inhibition,[1]; [19],-38.9%
same,inhibition,[1]; [20],-39.3%
same,inhibition,[1]; [21],-39.4%
same,inhibition,"[2]; BGB combo, at 5 µM",-37.8%
same,inhibition,[2]; at 0.5 µM,0.84% (inactive)
same,inhibition,"[2]; cisplatin combo, at 5 µM",-22.8%
same,inhibition,[2]; [22],36.9%
same,inhibition,[2]; [23],-4.78%
same,inhibition,"[2]; single agent, at 5 µM",-31.8%
same,inhibition,"[3]; BGB IC20 combo, at 0.005 µM",-2.07%
same,inhibition,"[3]; BGB IC40 combo, at 0.005 µM",-30.8%
same,inhibition,"[3]; BGB IC40 combo, at 0.05 µM",-25.1%
same,inhibition,[3]; at 0.5 µM,-9.24% (inactive)
same,inhibition,"[3]; cisplatin combo, at 0.05 µM",-31.6%
same,inhibition,"[3]; cisplatin combo, at 0.5 µM",-14.1%
same,inhibition,"[3]; cisplatin combo, at 5 µM",-32.9%
same,inhibition,[3]; [24],-2.84%
same,inhibition,[4]; at 0.5 µM,-33.2% (inactive)
same,inhibition,[4]; [19],-28.8%
same,inhibition,[4]; [25],-57.5%
same,inhibition,[4]; [26],-46.5%
same,inhibition,[5]; at 0.5 µM,-24.2% (inactive)
same,inhibition,[5]; [27],-10.5%
same,inhibition,[5]; [28],-7.08%
same,inhibition,[5]; [29],-32.4%
same,inhibition,[5]; [30],-14.9%
same,inhibition,"[5]; single agent, at 5 µM",13.9%
same,inhibition,[6]; at 0.5 µM,-66.2% (inactive)
same,inhibition,[6]; [31],-72.7%
same,inhibition,[6]; [32],-56.3%
same,inhibition,[7]; at 0.5 µM,-5.54% (inactive)
same,inhibition,[7]; [33],-5.38%
same,inhibition,[7]; [34],0.332%
same,inhibition,[8]; at 0.5 µM,-10.7% (inactive)
same,inhibition,[8]; [35],-23.7%
same,inhibition,[8]; [36],-19.3%
same,inhibition,[9]; at 0.5 µM,-16.7% (inactive)
same,inhibition,[9]; [25],-7.64%
same,inhibition,[9]; [26],-13.3%
same,inhibition,[10]; at 0.5 µM,-7.79% (inactive)
same,inhibition,[10]; [37],-10.8%
same,inhibition,[10]; [38],-8.02%
same,inhibition,[10]; [39],-12.9%
same,inhibition,[10]; [40],-13.3%
same,inhibition,[11]; [41],4.42%
same,inhibition,[11]; at 0.5 µM,-9.42% (inactive)
same,inhibition,[11]; [42],7.4%
same,inhibition,[12]; at 0.5 µM,5.71% (inactive)
same,inhibition,[12]; [43],1.56%
same,inhibition,[12]; [44],6.54%
same,inhibition,[13]; at 0.5 µM,-7.83% (inactive)
same,inhibition,[13]; [45],-5.41%
same,inhibition,"[13]; cisplatin combination, at 5 µM",-208%
same,inhibition,[13]; [46],-36.9%
same,inhibition,"[13]; single agent, at 5 µM",-5.53%
same,inhibition,[14]; at 0.5 µM,-23% (inactive)
same,inhibition,"[14]; cisplatin combo, at 5 µM",-55.8%
same,inhibition,[14]; [47],-13.9%
same,inhibition,[14]; [25],-29.4%
same,inhibition,"[14]; single agent, at 5 µM",-12.6%
same,inhibition,[15]; at 0.5 µM,21.1% (inactive)
same,inhibition,[15]; [22],-22.6%
same,inhibition,[15]; [23],42.1%
same,inhibition,"[15]; single agent, at 0.05 µM",-21.9%
same,inhibition,"[15]; single agent, at 5 µM",-24.7%

# From PubChem BioAssay
